NPR1 antag = antagonists of human natriuretic peptide receptor Npr1; P16066; HEK293 hNpr1 GloSensor cGMP, ANP-stimulated luminescence; Potency, µM (doses to about 46.3 µM), inactives show at the highest dose activity change, negative = inhibition, hits mostly inhibitors; 1.6% of 76,000 active; AID 1347048; calls by dose curve; further: on the % scale 0 is the no-effect control and ±100 the full control effect; nearly all actives have a fitted effect of over 60% in size
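Compound pre-incubated 30 min at room temperature on GloSensor-loaded HEK293 cells stably carrying hNpr1 and the pGS-40F cGMP biosensor. Stimulation uses hNppA at 0.1 nM final; luminescence is taken at baseline and 20 min post-agonist.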
GPT2 inh = blocks human glutamate pyruvate transaminase 2 | Q8TD30 | Recombinant GPT2, coupled pyruvate oxidase/HRP Amplex Red fluorescence | Potency, µM (titrated, usually from 57.7 µM), without a hit: at the highest dose activity change, negative = inhibition, most hits filed as inhibitors | 0.25% of 100,000 active | AID 1671188; further: on the % scale 0 is the no-effect control and ±100 the full control effect; nearly all actives have a fitted effect of over 60% in size
Target sequence (Q8TD30 whole entry, looked up): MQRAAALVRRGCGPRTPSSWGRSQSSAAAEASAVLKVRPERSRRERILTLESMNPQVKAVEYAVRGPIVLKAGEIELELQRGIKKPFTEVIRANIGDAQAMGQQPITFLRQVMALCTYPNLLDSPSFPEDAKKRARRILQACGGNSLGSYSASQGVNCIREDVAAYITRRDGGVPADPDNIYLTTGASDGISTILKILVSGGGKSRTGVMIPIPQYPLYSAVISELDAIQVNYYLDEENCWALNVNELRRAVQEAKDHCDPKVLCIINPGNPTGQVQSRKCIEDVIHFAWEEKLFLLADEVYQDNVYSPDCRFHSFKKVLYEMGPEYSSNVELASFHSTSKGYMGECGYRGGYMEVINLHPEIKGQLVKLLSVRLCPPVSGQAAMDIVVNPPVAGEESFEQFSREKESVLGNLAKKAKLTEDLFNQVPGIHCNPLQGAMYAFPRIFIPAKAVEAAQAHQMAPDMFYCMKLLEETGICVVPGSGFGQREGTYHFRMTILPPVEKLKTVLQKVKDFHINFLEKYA
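Inhibition is scored from Amplex Red fluorescence generated when pyruvate oxidase and HRP act on pyruvate released by GPT2. Reactions contain 10ng/uL enzyme, 250uM a-KG and 2mM L-alanine and run 30 min at room temperature.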
FLuc inh-1 = blocks purified firefly luciferase enzyme activity; 2.5% of 76,000 active; Potency, µM (top dose mostly 115 µM), usual class: inhibitors; purified P. pyralis luciferase, luminescence, biochemical; further: on the % scale 0 is the no-effect control and ±100 the full control effect; nearly all actives have a fitted effect of over 65% in size
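Purified P. pyralis luciferase (10nM final) in 50mM Tris acetate pH 7.5, 10mM Mg acetate, 0.01% Tween-20, 0.05% BSA with 10uM D-luciferin and 10uM ATP. Compounds titrated qHTS. Luminescence imaged on CCD.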
HEK293 tox = HEK 293 cell cytotoxicity | Potency, µM (highest dose often 115 µM), inactives show at the top dose activity change, negative = cytotoxicity, hits mostly inhibitors | AID 1345083 | 6.6% of 94,000 active | HEK 293 viability, ATP luminescence (CellTiter-Glo), 48-72 h; further: on the % scale 0 is the no-effect control and ±100 the full control effect; nearly all actives have a fitted effect of over 60% in size
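HEK 293 seeded at 250 cells/well receive compound via pintool. After 48 or 72 hr at 37 degree Celsius, 5% CO2 and 95% humidity, CellTiter-Glo is dispensed and luminescence read following 10 min at room temperature.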
NIH3T3 tox = cytotoxic compounds in NIH 3T3 cells; NIH 3T3 viability, CellTiter-Glo ATP luminescence, 48-72 h; Potency, µM (series often up to 96.7 µM), without a hit: at the highest dose activity change, negative = cytotoxicity, hits mostly inhibitors; 4.3% of 94,000 active; further: on the % scale 0 is the no-effect control and ±100 the full control effect; nearly all actives have a fitted effect of over 55% in size
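Luminescent ATP readout (CellTiter-Glo, 10 min RT) after 48 or 72 hr compound exposure of NIH 3T3 cells seeded at 400 cells/well in 1536-well format; quantitative HTS.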
FLuc SDR -ATP = firefly luciferase binding stabilization, ATP absent; AID 1963318; shares compounds with FLuc inh-1; 7.8% of 1,300 active; Potency, µM (series often up to 32.7 µM), for inactives: at the highest dose activation (signal gain), actives largely listed as activators; Purified FLuc-C-HiBiT, Nano-Glo HiBiT luminescence, no ATP; further: nearly all actives have a fitted effect of over 55% in size
FLuc SDR ATP = binders stabilizing firefly luciferase, plus ATP. shares compounds with FLuc inh-1. Potency, µM (doses to about 32.7 µM), inactives show at the highest dose activation (gain of signal), most hits filed as activators. purified FLuc-C-HiBiT + ATP, HiBiT complementation luminescence. 8.7% of 1,300 active;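 further: signal reports ligand binding via conformational change of the enzyme rather than luciferase catalysis; % of control where 0% means no effect; nearly all actives have a fitted effect of over 55% in size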
FLuc inh-2 = firefly luciferase enzyme inhibition; Potency, µM (doses to about 32.7 µM), for the others: at the top dose activity change, negative = inhibition, hits mostly inhibitors; 42% of 1,300 active; shares compounds with FLuc inh-1; purified FLuc-C-HiBiT enzyme, luciferin luminescence; further: on the % scale 0 is the no-effect control and ±100 the full control effect; nearly all actives have a fitted effect of over 70% in size
* marks the source's active call; other numbers are inactive results; i = inactive; ? = inconclusive; / = not tested or not shown; [ ] = remark or other dose. A selection: hits, their analogues and other compounds. The true share with any hit is near 10%. Unless noted, the call rests on the fitted dose curve; in most records, active means well fitted curve in the direction sought with a large enough effect; inconclusive means small, poorly fitted or top-dose-only effect, or another doubt; inactive means no such curve, though single readings can be large; an effect the other way counts as inactive or inconclusive. Potency means the concentration at half of the fitted maximal effect.

SMILES	NPR1 antag	GPT2 inh	FLuc inh-1	HEK293 tox	NIH3T3 tox	FLuc SDR -ATP	FLuc SDR ATP	FLuc inh-2
CNC(=O)c1nc2cccnc2n(-c2ccc(OC)cc2)c1=O	/	0%[88.5 µM]	/	-1%[172 µM]	3%[138 µM]	/	/	/
COc1ccc(-n2ncc3c(NC4CCCC4)ncnc32)cc1	/	/	/	/	/	?	?	1.8µM*
O=C1NCCCCCN(Cc2cn[nH]c2-c2cccs2)[C@H]2CCC[C@@H]12	1%	i	i	-9%	-29%	/	/	/
O=C(Cc1c[nH]c2ncc(-c3cccnc3)cc12)NC1CCOCC1	3%[70.6 µM]	i	i	-18%[172 µM]	?	/	/	/
Cc1ccc(-n2ncc3c(N4CCCCC4)ncnc32)cc1Cl	/	/	/	/	/	8.8µM*	1.8µM*	0.79µM*
Clc1ccc(CCNc2ncncn2)c(Cl)c1	?	2%	i	40µM*	?	/	/	/
COc1ccc(C(=O)N2CCC(Oc3ccc(-c4noc(-c5ccccc5)n4)cc3)C2)cn1 (stereo not drawn)	11µM*	-17%	?	-25%	-22%	/	/	/
O=C(NCCc1cccs1)c1cccc2c1CCN2C(=O)Nc1ccc(F)cc1	?	i	1.3µM*	?	?	20%	1.4µM*	0.79µM*
COc1ccc(-c2noc([C@@H]3Cc4nc[nH]c4CN3Cc3ccccc3)n2)cc1	-2%[70.6 µM]	-24%[88.5 µM]	?	?	?	/	/	/
CCN1CCN(C(=O)c2cn3cc(-c4ccc(C)cc4)sc3n2)CC1	/	i	/	?	?	/	/	/
CN1CCCC1COc1ccc2c(n1)CN(Cc1ccc(F)cc1)C(=O)CO2 (stereo not drawn)	1%[70.6 µM]	-23%[88.5 µM]	i	-16%[172 µM]	?	/	/	/
Clc1cccc(Nc2cc3c(cn2)CN(Cc2cccnc2)CCN3)c1	?	?	1.3µM*	32µM*	?	?	?	13µM*
COCCN1CCNc2cc(Nc3cccc(OC)c3)ncc2C1	5%[70.6 µM]	4%[88.5 µM]	7.1µM*	?	?	20%[49.3 µM]	14%[49.3 µM]	?
COc1ccc(-c2nccc3c(=O)cc(N4CCOCC4)oc23)cc1OC	-1%[70.6 µM]	2%[88.5 µM]	i	?	10µM*	/	/	/
CCN1c2cc(C(=O)Nc3ccc(N(C)C)cc3)ccc2C(=O)N2CCCCC21 (stereo not drawn)	-12%	-29%	11µM*	45µM*	?	11%	11%	?
O=C(Cc1c[nH]c2ncc(-c3ccccc3)cc12)NCCN1CCOCC1	3%[70.6 µM]	-3%[88.5 µM]	i	-16%[172 µM]	?	/	/	/
CSc1ccc(-c2cccc(CN3CCC(NC(=O)c4ccc(F)cc4)CC3)c2)cc1	/	/	/	-8%	-15%	/	/	/
O=C(c1[nH]ncc1Cl)N1CCOC(Cc2cccc(C(F)(F)F)c2)C1 (stereo not drawn)	-3%	3%	13µM*	?	-29%	13%	12%	-15%
CCOc1ccc(C(=O)Nc2ccc(-c3nc4ccccc4s3)c(C)c2)cc1OCC	/	/	/	/	/	18%	11%	-10%

Compound activity (PubChem)
